Test results taken from PubChem BioAssay (NCATS).
Inconclusive results are not listed. Where a call stands in place of a potency, no number is given. A number with no mark means an inactive call. Activity calls are given as the source filed them. Calls follow the shape of the dose curve; as a rule, active = well fitted cell-killing curve with a large enough effect; inconclusive = small, poorly fitted or top-dose-only effect, or effect the other way; inactive = flat fitted curve, though single readings scatter.

Test system: Tov-21-G
Test: Primary qHTS to identify gynecologic anti-cancer compounds using libraries of approved drugs and bioactive compounds (AID 1345084); also: nearly all actives have a fitted effect of over 55% in size
Conditions: Gynecologic cancer cell panel viability, ATPlite luminescence, 48 h; series mostly up to 57.5 µM
Procedure, shortened: (§1)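 Luminescence from the ATPlite ATP-monitoring reagent indicates viable cell number; lower signal means cytotoxicity. Cells received compound 16 h after seeding and were exposed for 48 h across five concentrations.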

| Compound | Potency | activity change, negative = cytotoxicity |
| --- | --- | --- |
| Cc1ccc(C)c(NS(=O)(=O)c2cc(C(=O)Nc3ccccc3-c3ccccc3)ccc2C)c1 | inactive | – |
| C[C@@H]1C[C@H]2O[C@@]3(O[C@@H]2C(C)(C)O)C(O)[C@@]2(C)C4CCC5C(C)(C)[C@@H](O[C@H]6OC[C@H](O)[C@@H](O)[C@@H]6O)CC[C@@]56C[C@@]46CC[C@]2(C)C13 (stereo partly drawn) | inactive | – |
| CN(C)[C@@H]1CCc2[nH]c3ccc(NC(=O)c4ccc(F)cc4)cc3c2C1 | inactive | – |
| O=C(Nc1cc(C(F)(F)F)ccc1N1CCCCC1)c1ccncc1 | inactive | – |
| O=S(=O)(c1ccc(Cl)cc1)N1CCN(c2ccnc3cc(Cl)ccc23)CC1 | inactive | – |
| C=C(CCC1C(C)(O)CCC2C(C)(C)C(O)CCC12C)C(O)CO (stereo not drawn) | inactive | – |
| CCC(CC)Nc1nc(C)c(-c2ccc(OC(F)(F)F)cc2OC)nc1OC | inactive | – |
| CCOC(=O)c1ccc(OCCC2CCN(c3ccc(C)nn3)CC2)cc1 | inactive | – |
| CC(=O)NC[C@H]1CN(c2ccc(N3CCSCC3)c(F)c2)C(=O)O1 | inactive | – |
| COc1ccc(OC)c(-c2ccc(NC(=O)c3ccncc3F)cc2)c1 | inactive | – |
| Nc1nc(OCc2cc(Br)cs2)c2[nH]cnc2n1 | inactive | – |
| CC1CCC(=O)CC(SCC(O)C(=O)O)CCC(=O)O1 (stereo not drawn) | inactive | – |
| Cc1nc(N2CCN(C(=O)c3ccco3)CC2)c2c3c(sc2n1)CCCC3 | inactive | – |
| CC(C)c1cc(-c2ccc(F)c3ccccc23)nc(N)n1 | inactive | – |
| Cc1cc(C)nc(SCC(=O)Nc2ncc(Cc3cccc4ccccc34)s2)n1 | inactive | – |
| CC(C)(C)OC(=O)c1ncn2c1C(C)(C)Nc1ccccc1-2 | inactive | – |
| FC(F)(F)c1ccccc1-c1cc(C(F)(F)F)c2nc(C3=NOC4(CCCCC4)C3)[nH]c2c1 | inactive | – |
| C=C1C(=O)O[C@H]2C1CCC(C)=C1C(=O)C=C(C)[C@@]12O (stereo partly drawn) | inactive | – |
| CN(C)CCOc1cc(NS(=O)(=O)c2c(Cl)cc(C(F)(F)F)cc2Cl)ccc1Cl | inactive | – |
| O=C(NCCCCN1CCN(c2cccc(Cl)c2Cl)CC1)c1cc2ccccc2s1 | inactive | – |

| Compound | Potency | activity change, negative = cytotoxicity |
| --- | --- | --- |
| COC(=O)c1sccc1S(=O)(=O)Nc1ccc(Nc2ccccc2)cc1OC | inactive | – |
| COc1cccc(CN(C(=O)CC(C)(C)C)[C@H]2C[C@H](C(=O)N3CCNCC3)N(Cc3ccc4c(c3)OCO4)C2)c1 | inactive | – |
| CCCSc1nc(N[C@@H]2C[C@H]2c2ccc(F)c(F)c2)c2nnn([C@@H]3C[C@H](OCCO)[C@@H](O)[C@H]3O)c2n1 | inactive | – |
| COc1ccccc1N1CCN(c2ncnc3n[nH]c(Br)c23)CC1 | inactive | – |
| Cc1ccc(F)cc1S(=O)(=O)N[C@@H]1CCN(Cc2ccc(OC(C)C)cc2)C1 | inactive | – |
| Cc1ccccc1CN1CCn2c1nc1c(c2=O)CN(Cc2ccccc2)CC1 | inactive | – |
| O=C(O)c1cccc(-c2ccc(-c3cn(C(=O)N4CCCCC4Cc4ccccc4)nn3)cc2)c1 (stereo not drawn) | inactive | – |
| CC(CCC1(O)OC2CC3C4CC=C5C[C@@H](O[C@@H]6O[C@H](CO)[C@@H](O[C@@H]7O[C@@H](C)[C@H](O)[C@@H](O)[C@H]7O)[C@H](O)[C@H]6O[C@@H]6O[C@@H](C)[C@H](O)[C@@H](O)[C@H]6O)CC[C@]5(C)C4CC[C@]3(C)[C@@]2(O)[C@@H]1C)CO[C@@H]1O[C@H](CO)[C@@H](O)[C@H](O)[C@H]1O (stereo partly drawn) | – | 0.779% [at 11.6 µM] |
| CC(=O)OC1CC2(C)C(CCC(C)C23Cc2c(O)cc(CO)c(C=O)c2O3)C(C)(C)C1O (stereo not drawn) | inactive | – |
| CC1(C=O)CCCC2(C)C1CCC13CC(CO)C(CCC12)C3 (stereo not drawn) | inactive | – |
| CN1CCc2cc3c(cc2C(=O)Cc2cc4c(cc2C1)OCO4)OCO3 | inactive | – |
| COc1ccc(CNCc2cccc3ccccc23)cc1 | inactive | – |
| CCOc1ccc(-n2c(C(C)N(Cc3cccnc3)C(=O)Cc3ccc(F)c(C(F)(F)F)c3)nc3ncccc3c2=O)cc1 (stereo not drawn) | inactive | – |
| O=C(Cc1c(F)cccc1F)Nc1cc(OCc2ccc(Cl)cc2)ccn1 | inactive | – |
| C[C@@H](NC(=O)C(=O)c1c[nH]c2ccc([N+](=O)[O-])cc12)c1ccccc1 | inactive | – |
| CC(=O)OC/C(=C/C(=O)O)CC[C@@H]1C(C=O)=CC[C@@H]2C(C)(C)CCC[C@@]12C | inactive | – |
| Cc1cc(F)c(C(=O)Nc2cccc(-c3nncn3C(C)C)n2)cc1-n1cnc(C2CC2)c1 | inactive | – |
| CCC(C)C(=O)O[C@H]1[C@@H](OC(=O)c2ccoc2)C[C@](C)(O)[C@]23OC(C)(C)[C@H](C[C@H](OC(=O)c4ccoc4)[C@]12COC(C)=O)[C@H]3OC(C)=O (stereo partly drawn) | inactive | – |
| Cc1ccc(-c2ncc[nH]2)cc1NC(=O)c1ccc(OCc2ccccn2)cc1 | inactive | – |

Test system: Tov112D
Test: as above
Conditions: Gynecologic cancer cell panel viability, ATPlite luminescence, 48 h; series mostly up to 57.5 µM
Procedure, shortened: as §1

| Compound | Potency | activity change, negative = cytotoxicity |
| --- | --- | --- |
| Cc1ccc(C)c(NS(=O)(=O)c2cc(C(=O)Nc3ccccc3-c3ccccc3)ccc2C)c1 | inactive | – |
| C[C@@H]1C[C@H]2O[C@@]3(O[C@@H]2C(C)(C)O)C(O)[C@@]2(C)C4CCC5C(C)(C)[C@@H](O[C@H]6OC[C@H](O)[C@@H](O)[C@@H]6O)CC[C@@]56C[C@@]46CC[C@]2(C)C13 (stereo partly drawn) | inactive | – |
| CN(C)[C@@H]1CCc2[nH]c3ccc(NC(=O)c4ccc(F)cc4)cc3c2C1 | inactive | – |
| O=C(Nc1cc(C(F)(F)F)ccc1N1CCCCC1)c1ccncc1 | inactive | – |
| O=S(=O)(c1ccc(Cl)cc1)N1CCN(c2ccnc3cc(Cl)ccc23)CC1 | inactive | – |
| C=C(CCC1C(C)(O)CCC2C(C)(C)C(O)CCC12C)C(O)CO (stereo not drawn) | inactive | – |
| CCC(CC)Nc1nc(C)c(-c2ccc(OC(F)(F)F)cc2OC)nc1OC | inactive | – |
| CCOC(=O)c1ccc(OCCC2CCN(c3ccc(C)nn3)CC2)cc1 | inactive | – |
| CC(=O)NC[C@H]1CN(c2ccc(N3CCSCC3)c(F)c2)C(=O)O1 | inactive | – |
| COc1ccc(OC)c(-c2ccc(NC(=O)c3ccncc3F)cc2)c1 | inactive | – |
| Nc1nc(OCc2cc(Br)cs2)c2[nH]cnc2n1 | inactive | – |
| CC1CCC(=O)CC(SCC(O)C(=O)O)CCC(=O)O1 (stereo not drawn) | inactive | – |
| Cc1nc(N2CCN(C(=O)c3ccco3)CC2)c2c3c(sc2n1)CCCC3 | inactive | – |
| CC(C)c1cc(-c2ccc(F)c3ccccc23)nc(N)n1 | inactive | – |
| Cc1cc(C)nc(SCC(=O)Nc2ncc(Cc3cccc4ccccc34)s2)n1 | inactive | – |
| CC(C)(C)OC(=O)c1ncn2c1C(C)(C)Nc1ccccc1-2 | inactive | – |
| FC(F)(F)c1ccccc1-c1cc(C(F)(F)F)c2nc(C3=NOC4(CCCCC4)C3)[nH]c2c1 | inactive | – |
| C=C1C(=O)O[C@H]2C1CCC(C)=C1C(=O)C=C(C)[C@@]12O (stereo partly drawn) | inactive | – |
| CN(C)CCOc1cc(NS(=O)(=O)c2c(Cl)cc(C(F)(F)F)cc2Cl)ccc1Cl | inactive | – |
| O=C(NCCCCN1CCN(c2cccc(Cl)c2Cl)CC1)c1cc2ccccc2s1 | inactive | – |

| Compound | Potency | activity change, negative = cytotoxicity |
| --- | --- | --- |
| COC(=O)c1sccc1S(=O)(=O)Nc1ccc(Nc2ccccc2)cc1OC | inactive | – |
| COc1cccc(CN(C(=O)CC(C)(C)C)[C@H]2C[C@H](C(=O)N3CCNCC3)N(Cc3ccc4c(c3)OCO4)C2)c1 | inactive | – |
| CCCSc1nc(N[C@@H]2C[C@H]2c2ccc(F)c(F)c2)c2nnn([C@@H]3C[C@H](OCCO)[C@@H](O)[C@H]3O)c2n1 | inactive | – |
| COc1ccccc1N1CCN(c2ncnc3n[nH]c(Br)c23)CC1 | inactive | – |
| Cc1ccc(F)cc1S(=O)(=O)N[C@@H]1CCN(Cc2ccc(OC(C)C)cc2)C1 | inactive | – |
| Cc1ccccc1CN1CCn2c1nc1c(c2=O)CN(Cc2ccccc2)CC1 | inactive | – |
| O=C(O)c1cccc(-c2ccc(-c3cn(C(=O)N4CCCCC4Cc4ccccc4)nn3)cc2)c1 (stereo not drawn) | inactive | – |
| CC(CCC1(O)OC2CC3C4CC=C5C[C@@H](O[C@@H]6O[C@H](CO)[C@@H](O[C@@H]7O[C@@H](C)[C@H](O)[C@@H](O)[C@H]7O)[C@H](O)[C@H]6O[C@@H]6O[C@@H](C)[C@H](O)[C@@H](O)[C@H]6O)CC[C@]5(C)C4CC[C@]3(C)[C@@]2(O)[C@@H]1C)CO[C@@H]1O[C@H](CO)[C@@H](O)[C@H](O)[C@H]1O (stereo partly drawn) | – | -0.117% [at 11.6 µM] |
| CC(=O)OC1CC2(C)C(CCC(C)C23Cc2c(O)cc(CO)c(C=O)c2O3)C(C)(C)C1O (stereo not drawn) | inactive | – |
| CC1(C=O)CCCC2(C)C1CCC13CC(CO)C(CCC12)C3 (stereo not drawn) | inactive | – |
| CN1CCc2cc3c(cc2C(=O)Cc2cc4c(cc2C1)OCO4)OCO3 | inactive | – |
| COc1ccc(CNCc2cccc3ccccc23)cc1 | inactive | – |
| CCOc1ccc(-n2c(C(C)N(Cc3cccnc3)C(=O)Cc3ccc(F)c(C(F)(F)F)c3)nc3ncccc3c2=O)cc1 (stereo not drawn) | inactive | – |
| O=C(Cc1c(F)cccc1F)Nc1cc(OCc2ccc(Cl)cc2)ccn1 | inactive | – |
| C[C@@H](NC(=O)C(=O)c1c[nH]c2ccc([N+](=O)[O-])cc12)c1ccccc1 | inactive | – |
| CC(=O)OC/C(=C/C(=O)O)CC[C@@H]1C(C=O)=CC[C@@H]2C(C)(C)CCC[C@@]12C | inactive | – |
| Cc1cc(F)c(C(=O)Nc2cccc(-c3nncn3C(C)C)n2)cc1-n1cnc(C2CC2)c1 | inactive | – |
| CCC(C)C(=O)O[C@H]1[C@@H](OC(=O)c2ccoc2)C[C@](C)(O)[C@]23OC(C)(C)[C@H](C[C@H](OC(=O)c4ccoc4)[C@]12COC(C)=O)[C@H]3OC(C)=O (stereo partly drawn) | inactive | – |
| Cc1ccc(-c2ncc[nH]2)cc1NC(=O)c1ccc(OCc2ccccn2)cc1 | inactive | – |
